Assay [1] in a line: compounds altering circadian rhythm period length – cell-based, LOPAC library, luminescence reporter (AID 2774).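 Note: values are relative to mean of DMSO wells on each plate.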 As to conditions: circadian reporter cells, at 7 µM, actives lie on both sides.
Assay [2] can be described thus: compounds altering viability of human ES cells (AID 493140).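 Note: cells exposed to compounds for four days before counting.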 As to conditions: human embryonic stem cell survival screen; stronger effect = higher value.
For assay [3], the system named is Hepatitis C virus NS3 helicase. The assay is described as follows: blockers of NS3h binding to ssDNA – biochemical, fluorescence polarization, LOPAC1280 library, primary screen (AID 687035; in the data active = inhibition above about 37%). As to conditions: Purified HCV NS3 helicase, Cy5-dT15 ssDNA binding fluorescence polarization; stronger effect = higher value; concentration not given here. (In general: Polarisation of emitted light reports the rotation of a fluorescent probe.)

The nature of assay [4]: compounds altering Cy5-DNA-NS3h complex signal – biochemical, LOPAC1280, artefact control for HCV NS3 helicase inhibitor project (AID 687037). As to conditions: Cy5-DNA-NS3h complex fluorescence interference counterscreen. (In general: Counterscreens check selectivity or assay interference.)
The subject of assay [5] is Aerobactin synthetase IucA (Klebsiella pneumoniae, hypervirulent). The assay is described as follows: biochemical IucA inhibition screen of LOPAC library by absorbance (AID 1346212).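 Note: 100% = no compound wells and 0% = no enzyme wells.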 As to conditions: IucA enzyme assay, absorbance (OD) readout; stronger effect = lower value;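 tested at 8 µM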.
Assay [6] in a line: blockers of cellular phospholipid synthesis – cell-based, LOPAC library, screen 4, primary screen (AID 1347384). As to conditions: animal cells, phospholipid biosynthesis inhibition screen; at 10 µM.
The target of assay [7] is ATP-dependent translocase ABCB1 (Homo sapiens) (UniProt P08183). Kind of assay: P-glycoprotein substrate transport blockade – cell-based (AID 377; in the data active = fluorescence slope change above about 50%). As to conditions: MDR1-expressing cells, fluorescent substrate accumulation slope; stronger effect = higher value; concentration not given here.
ATP-dependent translocase ABCB1 (Homo sapiens), sequence (P08183 whole entry, looked up): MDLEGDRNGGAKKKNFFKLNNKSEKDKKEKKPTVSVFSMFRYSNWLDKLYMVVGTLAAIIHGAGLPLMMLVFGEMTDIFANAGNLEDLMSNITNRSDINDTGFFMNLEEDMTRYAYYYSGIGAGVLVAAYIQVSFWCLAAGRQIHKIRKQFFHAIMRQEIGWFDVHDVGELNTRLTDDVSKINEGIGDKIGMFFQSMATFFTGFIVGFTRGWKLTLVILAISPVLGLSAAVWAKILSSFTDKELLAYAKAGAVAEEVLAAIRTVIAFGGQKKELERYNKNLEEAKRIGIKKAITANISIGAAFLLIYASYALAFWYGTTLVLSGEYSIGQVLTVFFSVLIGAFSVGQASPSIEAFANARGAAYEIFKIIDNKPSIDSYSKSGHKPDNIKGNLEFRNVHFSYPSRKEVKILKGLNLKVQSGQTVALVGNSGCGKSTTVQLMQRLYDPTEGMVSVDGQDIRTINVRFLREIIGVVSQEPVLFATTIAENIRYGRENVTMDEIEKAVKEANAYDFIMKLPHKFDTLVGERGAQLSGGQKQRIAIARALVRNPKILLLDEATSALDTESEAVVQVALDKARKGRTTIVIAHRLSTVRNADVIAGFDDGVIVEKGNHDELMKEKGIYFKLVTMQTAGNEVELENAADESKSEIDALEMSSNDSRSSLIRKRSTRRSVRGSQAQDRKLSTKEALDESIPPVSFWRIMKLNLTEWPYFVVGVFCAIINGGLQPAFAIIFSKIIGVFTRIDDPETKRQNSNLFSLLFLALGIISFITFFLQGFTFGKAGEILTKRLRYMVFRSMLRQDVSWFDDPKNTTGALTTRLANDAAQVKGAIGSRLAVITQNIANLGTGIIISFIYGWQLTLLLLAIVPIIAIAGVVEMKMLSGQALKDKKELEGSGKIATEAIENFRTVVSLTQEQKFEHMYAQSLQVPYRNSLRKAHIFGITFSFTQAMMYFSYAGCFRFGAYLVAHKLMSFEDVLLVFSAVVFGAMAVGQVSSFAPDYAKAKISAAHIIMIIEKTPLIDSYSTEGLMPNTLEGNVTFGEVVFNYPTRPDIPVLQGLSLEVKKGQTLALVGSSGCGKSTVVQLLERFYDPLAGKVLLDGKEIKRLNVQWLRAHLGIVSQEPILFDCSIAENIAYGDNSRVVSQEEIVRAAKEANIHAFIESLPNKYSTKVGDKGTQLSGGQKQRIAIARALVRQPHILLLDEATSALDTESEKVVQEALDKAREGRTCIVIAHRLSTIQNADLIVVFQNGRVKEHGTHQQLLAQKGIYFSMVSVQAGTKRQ
Assay [8] is described as follows: blockers of polyQ-driven CASP3 activation – cell-based (AID 1583). As to conditions: polyglutamine-induced caspase-3 activation, cell assay; stronger effect = higher value;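 tested at 10 µM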.
Assay [9] can be described thus: restoration of touch response, mutant HTT neurons – whole organism, C. elegans mechanosensory neurons, N-terminal huntingtin (AID 1599). As to conditions: C. elegans polyQ-huntingtin mechanosensory neurons, stronger effect = higher value.
A short description of assay [10]: glutamate transport activators, MN-1 cells, MN-1 cell line (AID 1612).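 Note: tested at 1 µM final; 0% = mean of DMSO vehicle wells on each plate; positive means more glutamate uptake than control and negative means less.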 As to conditions: MN-1 motor neuron cells, stronger effect = higher value.
A short description of assay [11]: GFP-Q80 aggregate reduction, neuronal-like cells, cell-based, NGF-treated PC12, GFPQ80 (AID 1614).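 Note: lower means fewer inclusions and 0 means no inclusions at all.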 As to conditions: PC12 NGF-treated GFP-polyQ80 inclusion reduction.
Assay [12] can be described thus: 75Q-TubH aggregate inhibition, S. cerevisiae, yeast (AID 1616). As to conditions: S. cerevisiae 75Q-TubH polyglutamine aggregation suppression; stronger effect = higher value.
Assay [13] can be described thus: modulation of C. elegans fzo-1 (AID 1259413).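 Note: fzo-1 mutant C. elegans worms in liquid wells.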 As to conditions: C. elegans fzo-1 modulator screen, mean read-out; stronger effect = higher value.
In assay [14] the test system is F380Y. The assay is described as follows: BK channel mutant inhibitors and activators – cell-based, U2OS BacMam, thallium flux, beta subunits, selectivity assay, profiling panel (AID 1259406;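 active = thallium flux through the channel raised or lowered by more than 3 SD from vehicle-only wells, actives on both sides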;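 note: initial slope of Thallos dye fluorescence rise after thallium is added; log ratio against the mean of 0.3% DMSO vehicle wells on the same plate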). As to conditions: U2OS BacMam BK variants, at 30 µM.
Assay [15] has as its system F380Y/beta2Delta. The description is as above. As to conditions: U2OS BacMam BK variants, at 30 µM.
In assay [16] the target is Calcium-activated potassium channel subunit alpha-1 (Homo sapiens) + Leucine-rich repeat-containing protein 26 (Homo sapiens) (UniProt Q12791+Q2I0M4). Described as above. As to conditions: U2OS BacMam BK variants, F380Y/Slo1WT/gamma1, at 30 µM.
Calcium-activated potassium channel subunit alpha-1 (Homo sapiens) + Leucine-rich repeat-containing protein 26 (Homo sapiens), sequence (Q2I0M4 whole entry, looked up, one chain of several): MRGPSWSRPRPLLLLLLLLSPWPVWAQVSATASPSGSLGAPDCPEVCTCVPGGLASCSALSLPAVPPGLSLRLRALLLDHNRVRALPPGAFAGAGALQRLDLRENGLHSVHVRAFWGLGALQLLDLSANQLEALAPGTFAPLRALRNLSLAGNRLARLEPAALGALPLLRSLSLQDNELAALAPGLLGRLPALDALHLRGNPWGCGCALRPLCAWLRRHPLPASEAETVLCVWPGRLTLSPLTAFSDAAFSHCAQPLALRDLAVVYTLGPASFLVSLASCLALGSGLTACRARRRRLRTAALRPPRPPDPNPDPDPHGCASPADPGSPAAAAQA
Assay [17] has as its system R275C. The description is as above. As to conditions: U2OS BacMam BK variants, at 30 µM.
The subject of assay [18] is R275C/beta1. Described as above. As to conditions: U2OS BacMam BK variants, at 30 µM.
For assay [19], the system named is R275C/beta2Delta. Described as above. As to conditions: U2OS BacMam BK variants, at 30 µM.
In assay [20] the test system is R275C/Slo1WT/beta2. Described as above. As to conditions: U2OS BacMam BK variants, at 30 µM.

Inconclusive results are not listed. For part of these data: Measured potencies and affinities stand elsewhere. The source made the active and inactive calls. Unless noted, the rule behind the calls is not given here.

In the case of `O=c1[nH]c2ccccc2n1CCCN1CCC(n2c(=O)[nH]c3cc(Cl)ccc32)CC1`, the period change in assay [1] is -0.195 h (inactive). In assay [2], the survival was 7.33 (inactive). Further, the inhibition in assay [3] was -3% (inactive). For the same molecule, the fluorescence ratio (interference) in assay [4] is 1 (inactive). The remaining activity in assay [5] is 105% (inactive). The molecule was classed as inactive in assay [6].
On to `O=C(O)c1nn(Cc2ccc(Cl)cc2Cl)c2ccccc12`, for which the period change in assay [1] is -0.065 h (inactive). Besides, in assay [3], the inhibition is -4% (inactive). Moreover, in assay [4], the fluorescence ratio (interference) was 1 (inactive). The remaining activity in assay [5] was 110% (inactive). Also, the molecule was called inactive in assay [6].
With `CN(C)[C@@H]1C(=O)C(C(N)=O)=C(O)[C@@]2(O)C(=O)C3=C(O)c4c(O)cccc4[C@@](C)(O)[C@H]3C[C@@H]12`, the fluorescence slope change in assay [7] was 76.3% (active). Besides, the inhibition in assay [8] turned out to be 61.6%. In assay [9], the rescue above control is -1.89. The glutamate uptake change in assay [10] was determined as 10.7%. In addition, in assay [11], the inclusion score amounted to 0. In addition, in assay [12], the aggregation suppression score turned out to be 0.769. For the same molecule, the survival in assay [2] is 22.6 (inactive). Besides, the mean signal in assay [13] is 244 (inactive).
`O=C(CCCN1CCC2(CC1)C(=O)NCN2c1ccccc1)c1ccc(F)cc1`: in assay [7], the fluorescence slope change is 202% (active). Also, in [8], the inhibition is -14.9%. This molecule also displayed a rescue above control in assay [9] of 4.9. In assay [10], the glutamate uptake change was -22.8%. This molecule displayed an inclusion score in [11] of 2. The molecule also displayed an aggregation suppression score in assay [12] of 1.1. Also, in assay [1], the period change was 0.035 h (inactive). In addition, the survival in assay [2] is 7.92 (inactive). For the same molecule, the fluorescence ratio (interference) in assay [4] is 1 (inactive). Moreover, the remaining activity in [5] was 121% (inactive). Besides, the molecule was classed as inactive in [6].
For `O=C(O)CCCc1ccc(N(CCCl)CCCl)cc1`, the inhibition in [8] is 25.6%; in assay [3], -3% (inactive). For the same molecule, the rescue above control in [9] was -3.71. Also, the glutamate uptake change in [10] was -0.49%. For the same molecule, the aggregation suppression score in [12] was 0.0151. For the same molecule, the period change in [1] was -0.09 h (inactive). In addition, in assay [2], the survival was 4.5 (inactive). Also, the fluorescence ratio (interference) in assay [4] was 1 (inactive). Further, the mean signal in assay [13] was 236 (inactive). Further, the remaining activity in [5] is 115% (inactive). Moreover, the log fold change Tl+ flux in assay [14] is -0.0169 (inactive); in assay [15], 0.0059 (inactive); in assay [16], -0.00393 (inactive); in assay [17], -0.0229 (inactive); in assay [18], -0.022 (inactive); in assay [19], 0.041 (inactive). The log fold change Tl+ flux in assay [20] was 0.0346 (inactive).
Take `CCCC(C)(COC(N)=O)COC(=O)NC(C)C` (stereo unspecified): the fluorescence slope change in assay [7] was 52.8% (active). Further, the inhibition in assay [8] is 17.5%; in assay [3] it was -1% (inactive). Also, in [9], the rescue above control was 0.33. Besides, the glutamate uptake change in [10] was found to be 3.53%. In [11], the inclusion score was 2. In assay [12], the aggregation suppression score stood at 1.4. Also, in [1], the period change was 0.065 h (inactive). In addition, in assay [2], the survival was 11.2 (inactive). The fluorescence ratio (interference) in [4] was 1 (inactive). In addition, the mean signal in [13] is 258 (inactive). For the same molecule, the remaining activity in [5] is 106% (inactive). The log fold change Tl+ flux in [14] is 0.0133 (inactive); in assay [15], -0.0375 (inactive); in assay [16], 0.00552 (inactive); in [17] it was 0.0157 (inactive); in assay [18] it was 0.044 (inactive); in [19], 0.0245 (inactive). For the same molecule, in assay [20], the log fold change Tl+ flux was 0.0148 (inactive).
For the molecule `Cc1ncc(CNC(=O)N(CCCl)N=O)c(N)n1`, in assay [1], the period change was -0.065 h (inactive). For the same molecule, the inhibition in assay [3] was 2% (inactive). Further, the fluorescence ratio (interference) in [4] was 1 (inactive). In addition, in [5], the remaining activity is 113% (inactive). For the same molecule, the result in [6] was inactive.
Consider `NCCc1ccc(O)cc1`, for which the inhibition in [8] was -15.4%; in assay [3], -3% (inactive). The same molecule returned a rescue above control in assay [9] of -11.7. Moreover, the glutamate uptake change in assay [10] was -2.56%. In assay [11], this molecule returned an inclusion score of 2. This molecule displayed an aggregation suppression score in assay [12] of 1.19. In addition, the period change in [1] is 0.035 h (inactive). The fluorescence ratio (interference) in assay [4] is 1 (inactive). For the same molecule, the remaining activity in assay [5] is 98.4% (inactive). Also, in assay [6], the molecule was called inactive.

By inhibition is commonly meant the change of the read-out against control, counted positive when it falls. A word on the remaining activity: it is the signal under treatment as a percentage of the control signal.

These data come from PubChem BioAssay.
